Data on one sequence can be found in article PMC7862700, “An all-to-all approach to the identification of sequence-specific readers for epigenetic DNA modifications on cytosine”.

Common to all, as to test: DAPPL (digital affinity profiling via proximity ligation, sequencing); 10 mM Tris-HCl pH 7.5, 50 mM NaCl, 1 mM DTT, 4% glycerol, room temperature, 30 min; GST-TFs on glutathione beads, 16-mer random dsDNA library, 0.1% formaldehyde crosslink after washing; high values mean tight binding
In one assay the target is T1, FLI1 (Homo sapiens, UniProt Q01543 1-452).
T1 sequence: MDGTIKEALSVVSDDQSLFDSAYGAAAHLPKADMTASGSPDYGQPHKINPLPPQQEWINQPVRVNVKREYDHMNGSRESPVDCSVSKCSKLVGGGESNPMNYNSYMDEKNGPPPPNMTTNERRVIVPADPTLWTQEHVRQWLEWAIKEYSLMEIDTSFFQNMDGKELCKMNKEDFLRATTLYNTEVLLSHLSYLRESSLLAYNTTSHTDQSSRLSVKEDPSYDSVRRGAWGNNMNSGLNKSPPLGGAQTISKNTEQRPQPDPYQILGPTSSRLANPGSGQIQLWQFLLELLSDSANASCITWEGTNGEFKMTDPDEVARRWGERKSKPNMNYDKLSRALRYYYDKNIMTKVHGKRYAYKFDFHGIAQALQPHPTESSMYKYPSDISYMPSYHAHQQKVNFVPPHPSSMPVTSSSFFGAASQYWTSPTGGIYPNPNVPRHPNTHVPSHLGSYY
The conditions noted are these: protein: recombinant; tags: N-terminal GST; dsDNA, one strand shown. The method, boiled down: (§1)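 The binding signal reported is, for every hexamer, its read frequency for a factor over its read frequency for the tag-only sample. Reads came from pools of yeast-expressed, GST-fused human transcription factors on glutathione beads, barcoded with DNA and mixed with that sample, which were incubated with 200 nmole of a random double-stranded 16-mer DNA library in Tris/NaCl/DTT/glycerol buffer at room temperature for 30 min. After washing, the pools were crosslinked with 0.1% formaldehyde, proximity-ligated with BsaI/T4 ligase for 1 h at 37 °C, PCR-amplified and sequenced on an Illumina NextSeq500.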

Another assay addresses T2, ELK1 (Homo sapiens, UniProt P19419 1-428).
T2 sequence: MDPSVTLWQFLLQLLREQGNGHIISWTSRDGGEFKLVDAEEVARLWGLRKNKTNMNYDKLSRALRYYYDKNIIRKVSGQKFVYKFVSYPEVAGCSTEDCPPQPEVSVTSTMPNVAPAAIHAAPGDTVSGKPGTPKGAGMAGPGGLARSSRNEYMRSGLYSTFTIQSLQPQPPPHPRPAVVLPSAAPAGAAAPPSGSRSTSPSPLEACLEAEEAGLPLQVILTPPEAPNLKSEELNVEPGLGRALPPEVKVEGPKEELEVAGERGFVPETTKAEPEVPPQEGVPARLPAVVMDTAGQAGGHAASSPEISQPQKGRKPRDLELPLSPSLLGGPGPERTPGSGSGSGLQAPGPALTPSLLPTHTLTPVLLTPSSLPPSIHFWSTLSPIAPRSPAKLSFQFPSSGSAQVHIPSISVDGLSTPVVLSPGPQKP
The conditions noted are these: protein: recombinant; tags: N-terminal GST; dsDNA, one strand shown. In outline: as §1

In a further assay the target is T3, GABPA (Homo sapiens, UniProt Q06546 1-454).
T3 sequence: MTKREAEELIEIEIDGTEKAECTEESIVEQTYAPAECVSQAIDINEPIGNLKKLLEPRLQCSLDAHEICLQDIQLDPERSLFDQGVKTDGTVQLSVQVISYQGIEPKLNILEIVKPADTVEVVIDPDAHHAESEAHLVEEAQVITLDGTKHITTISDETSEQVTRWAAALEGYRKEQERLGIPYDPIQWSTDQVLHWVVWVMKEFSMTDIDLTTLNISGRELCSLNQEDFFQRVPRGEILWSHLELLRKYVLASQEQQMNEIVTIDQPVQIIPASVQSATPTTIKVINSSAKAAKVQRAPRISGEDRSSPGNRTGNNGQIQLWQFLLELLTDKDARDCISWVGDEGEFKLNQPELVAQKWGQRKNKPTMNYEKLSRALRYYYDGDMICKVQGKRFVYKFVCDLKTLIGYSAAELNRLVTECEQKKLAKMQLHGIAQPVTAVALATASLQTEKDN
The conditions noted are these: protein: recombinant; tags: N-terminal GST; dsDNA, one strand shown. The method, boiled down: as §1

The next assay deals with T4, ERG (Homo sapiens, UniProt P11308 1-479).
T4 sequence: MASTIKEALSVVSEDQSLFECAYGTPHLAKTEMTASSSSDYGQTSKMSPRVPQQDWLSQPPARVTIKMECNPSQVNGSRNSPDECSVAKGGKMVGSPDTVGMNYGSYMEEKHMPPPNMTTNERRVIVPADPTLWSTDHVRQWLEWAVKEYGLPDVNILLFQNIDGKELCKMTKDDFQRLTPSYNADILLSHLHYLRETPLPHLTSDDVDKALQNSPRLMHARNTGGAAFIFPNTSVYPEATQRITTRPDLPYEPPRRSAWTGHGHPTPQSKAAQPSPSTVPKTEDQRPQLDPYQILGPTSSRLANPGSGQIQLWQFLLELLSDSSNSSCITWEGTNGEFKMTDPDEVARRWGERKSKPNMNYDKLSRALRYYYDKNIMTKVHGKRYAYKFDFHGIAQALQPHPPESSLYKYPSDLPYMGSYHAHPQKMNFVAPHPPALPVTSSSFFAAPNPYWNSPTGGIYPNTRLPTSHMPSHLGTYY
As to conditions: protein: recombinant; tags: N-terminal GST; dsDNA, one strand shown. In outline:
as §1

In the next assay the target is ELF1 (Homo sapiens, UniProt P32519 1-619). As to conditions: protein: recombinant; tags: N-terminal GST; dsDNA, one strand shown. In outline:
as §1

For another assay, the target named is T5, EHF (Homo sapiens, UniProt Q9NZC4 1-300).
T5 sequence: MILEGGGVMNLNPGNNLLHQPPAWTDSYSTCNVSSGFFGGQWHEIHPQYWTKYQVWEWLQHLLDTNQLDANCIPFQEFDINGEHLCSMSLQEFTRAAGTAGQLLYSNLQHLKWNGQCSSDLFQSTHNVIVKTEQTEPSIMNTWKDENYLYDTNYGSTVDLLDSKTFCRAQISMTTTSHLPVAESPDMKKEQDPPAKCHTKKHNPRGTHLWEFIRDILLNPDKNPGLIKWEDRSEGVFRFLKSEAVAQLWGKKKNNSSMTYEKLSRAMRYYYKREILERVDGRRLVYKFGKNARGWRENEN
The conditions noted are these: protein: recombinant; tags: N-terminal GST; dsDNA, one strand shown. In outline: as §1

Another assay deals with SPI1 (Homo sapiens, UniProt P17947 1-270). The conditions noted are these: protein: recombinant; tags: N-terminal GST; dsDNA, one strand shown. The method, boiled down: as §1
For the next assay, the target named is SPIB (Homo sapiens, UniProt Q01892 1-262). The conditions noted are these: protein: recombinant; tags: N-terminal GST; dsDNA, one strand shown. The method, boiled down:
as §1

In another assay the target is T6, ELK3 (Homo sapiens, UniProt P41970 1-407).
T6 sequence: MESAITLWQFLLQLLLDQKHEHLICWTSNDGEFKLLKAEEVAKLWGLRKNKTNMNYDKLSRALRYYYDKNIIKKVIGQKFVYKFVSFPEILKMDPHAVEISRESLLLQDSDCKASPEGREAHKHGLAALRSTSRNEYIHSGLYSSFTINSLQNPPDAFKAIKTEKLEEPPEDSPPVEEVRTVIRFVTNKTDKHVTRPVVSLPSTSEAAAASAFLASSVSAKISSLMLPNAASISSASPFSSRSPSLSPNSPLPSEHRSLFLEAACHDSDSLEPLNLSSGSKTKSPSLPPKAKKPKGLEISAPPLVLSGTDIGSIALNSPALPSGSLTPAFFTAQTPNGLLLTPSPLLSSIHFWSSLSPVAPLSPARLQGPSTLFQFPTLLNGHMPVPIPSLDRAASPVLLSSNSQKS
The conditions noted are these: protein: recombinant; tags: N-terminal GST; dsDNA, one strand shown. The method, boiled down: as §1

A further assay has as its target T7, FEV (Homo sapiens, UniProt Q99581 1-238).
T7 sequence: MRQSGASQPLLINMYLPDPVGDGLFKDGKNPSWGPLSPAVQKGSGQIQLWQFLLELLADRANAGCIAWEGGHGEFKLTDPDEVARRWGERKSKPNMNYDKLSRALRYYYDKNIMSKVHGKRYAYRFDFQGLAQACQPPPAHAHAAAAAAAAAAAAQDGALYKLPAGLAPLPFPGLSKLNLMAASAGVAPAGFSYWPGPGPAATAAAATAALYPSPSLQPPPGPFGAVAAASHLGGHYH
The conditions noted are these: protein: recombinant; tags: N-terminal GST; dsDNA, one strand shown. The method, boiled down: as §1

For a further assay, the target named is ETV5 (Homo sapiens, UniProt P41161 1-510). As to conditions: protein: recombinant; tags: N-terminal GST; dsDNA, one strand shown. The method, boiled down: as §1
Sequence of ETV5 (P41161 whole entry): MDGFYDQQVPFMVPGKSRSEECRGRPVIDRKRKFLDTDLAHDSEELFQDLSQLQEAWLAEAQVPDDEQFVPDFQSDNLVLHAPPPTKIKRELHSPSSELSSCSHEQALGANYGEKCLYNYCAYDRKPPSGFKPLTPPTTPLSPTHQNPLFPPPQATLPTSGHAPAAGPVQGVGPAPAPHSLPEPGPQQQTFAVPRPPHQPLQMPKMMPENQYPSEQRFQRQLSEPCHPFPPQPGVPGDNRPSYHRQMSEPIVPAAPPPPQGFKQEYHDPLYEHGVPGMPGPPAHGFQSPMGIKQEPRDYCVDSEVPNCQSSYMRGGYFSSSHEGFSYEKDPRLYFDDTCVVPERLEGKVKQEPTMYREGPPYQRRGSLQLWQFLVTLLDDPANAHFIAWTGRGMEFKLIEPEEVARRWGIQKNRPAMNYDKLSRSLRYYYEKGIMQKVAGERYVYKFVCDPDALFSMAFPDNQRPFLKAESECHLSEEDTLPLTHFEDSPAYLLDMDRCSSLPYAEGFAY
A further assay deals with HSF1 (Homo sapiens, UniProt Q00613 1-529). As to conditions: protein: recombinant; tags: N-terminal GST; chain copies: 3; dsDNA, one strand shown. In outline: as §1
Sequence of HSF1 (Q00613 whole entry): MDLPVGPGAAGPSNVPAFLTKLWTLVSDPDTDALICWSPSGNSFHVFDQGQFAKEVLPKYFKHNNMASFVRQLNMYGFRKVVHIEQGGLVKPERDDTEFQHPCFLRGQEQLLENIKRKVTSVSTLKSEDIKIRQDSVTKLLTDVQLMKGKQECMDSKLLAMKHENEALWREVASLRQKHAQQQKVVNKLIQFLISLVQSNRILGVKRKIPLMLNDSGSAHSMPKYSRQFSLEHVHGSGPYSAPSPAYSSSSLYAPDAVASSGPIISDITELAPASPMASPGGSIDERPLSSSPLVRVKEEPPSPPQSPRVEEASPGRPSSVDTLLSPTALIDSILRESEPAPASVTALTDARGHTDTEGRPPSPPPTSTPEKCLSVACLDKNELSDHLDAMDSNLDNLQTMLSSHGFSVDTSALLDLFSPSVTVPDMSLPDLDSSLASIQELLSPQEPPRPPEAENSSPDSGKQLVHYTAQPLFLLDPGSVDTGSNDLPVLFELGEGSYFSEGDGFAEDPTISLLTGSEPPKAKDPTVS
The target of the next assay is T8, SPIC (Homo sapiens, UniProt Q8N5J4 1-248).
T8 sequence: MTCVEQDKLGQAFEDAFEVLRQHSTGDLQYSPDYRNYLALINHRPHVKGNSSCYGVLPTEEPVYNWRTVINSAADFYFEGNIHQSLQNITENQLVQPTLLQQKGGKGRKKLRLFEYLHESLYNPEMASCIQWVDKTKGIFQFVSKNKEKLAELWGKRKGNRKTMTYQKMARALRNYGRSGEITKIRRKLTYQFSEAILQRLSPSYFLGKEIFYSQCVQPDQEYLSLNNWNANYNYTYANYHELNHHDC
The conditions noted are these: protein: recombinant; tags: N-terminal GST; dsDNA, one strand shown. The method, boiled down:
as §1

The target in the next assay is ELF4 (Homo sapiens, UniProt Q99607 1-663). As to conditions: protein: recombinant; tags: N-terminal GST; dsDNA, one strand shown. In outline: as §1
Sequence of ELF4 (Q99607 whole entry): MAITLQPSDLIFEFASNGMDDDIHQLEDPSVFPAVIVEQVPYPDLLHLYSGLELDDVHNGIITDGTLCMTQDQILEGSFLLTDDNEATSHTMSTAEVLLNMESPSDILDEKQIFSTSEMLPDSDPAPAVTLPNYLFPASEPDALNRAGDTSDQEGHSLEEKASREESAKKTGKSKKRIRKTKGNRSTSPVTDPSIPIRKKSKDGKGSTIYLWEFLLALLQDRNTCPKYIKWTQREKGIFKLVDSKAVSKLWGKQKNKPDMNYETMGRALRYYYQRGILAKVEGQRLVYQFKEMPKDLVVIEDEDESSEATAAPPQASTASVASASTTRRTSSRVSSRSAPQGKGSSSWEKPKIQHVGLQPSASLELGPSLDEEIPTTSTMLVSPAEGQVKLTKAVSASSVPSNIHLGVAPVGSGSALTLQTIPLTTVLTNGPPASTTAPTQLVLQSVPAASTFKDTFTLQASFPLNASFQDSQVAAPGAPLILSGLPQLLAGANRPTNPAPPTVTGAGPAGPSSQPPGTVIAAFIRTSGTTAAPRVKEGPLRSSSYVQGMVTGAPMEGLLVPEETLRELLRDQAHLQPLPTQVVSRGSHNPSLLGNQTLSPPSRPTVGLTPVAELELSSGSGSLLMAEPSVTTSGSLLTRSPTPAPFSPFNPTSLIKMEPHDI
Another assay has as its target T9, ELK4 (Homo sapiens, UniProt P28324-2 1-405).
T9 sequence: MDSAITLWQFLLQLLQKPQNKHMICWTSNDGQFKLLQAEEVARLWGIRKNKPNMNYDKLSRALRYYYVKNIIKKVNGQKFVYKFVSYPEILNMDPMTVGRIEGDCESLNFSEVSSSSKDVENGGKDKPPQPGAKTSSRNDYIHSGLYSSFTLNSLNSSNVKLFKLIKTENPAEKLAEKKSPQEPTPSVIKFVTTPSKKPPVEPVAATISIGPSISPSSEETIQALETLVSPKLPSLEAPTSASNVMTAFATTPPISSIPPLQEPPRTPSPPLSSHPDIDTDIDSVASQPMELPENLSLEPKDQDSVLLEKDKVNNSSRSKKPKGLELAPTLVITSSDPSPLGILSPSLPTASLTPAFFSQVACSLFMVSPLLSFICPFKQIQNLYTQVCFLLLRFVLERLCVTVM
The conditions noted are these: protein: recombinant; tags: N-terminal GST; dsDNA, one strand shown. The method, boiled down:
as §1

Another assay has as its target T10, ELF3 (Homo sapiens, UniProt P78545 1-371).
T10 sequence: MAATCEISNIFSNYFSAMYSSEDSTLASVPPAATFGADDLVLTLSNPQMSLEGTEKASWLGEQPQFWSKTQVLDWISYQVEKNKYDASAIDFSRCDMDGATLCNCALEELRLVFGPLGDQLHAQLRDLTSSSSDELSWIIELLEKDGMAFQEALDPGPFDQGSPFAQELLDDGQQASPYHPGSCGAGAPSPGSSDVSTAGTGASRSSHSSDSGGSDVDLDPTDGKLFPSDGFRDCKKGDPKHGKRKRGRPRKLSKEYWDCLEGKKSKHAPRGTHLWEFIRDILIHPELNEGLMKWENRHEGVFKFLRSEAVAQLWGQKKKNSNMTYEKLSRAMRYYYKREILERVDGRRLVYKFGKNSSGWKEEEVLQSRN
As to conditions: protein: recombinant; tags: N-terminal GST; dsDNA, one strand shown. The method, boiled down: as §1

The next assay concerns the target CRX (Homo sapiens, UniProt O43186 1-299). The conditions noted are these: protein: recombinant; tags: N-terminal GST; dsDNA, one strand shown. The method, boiled down:
as §1

Another assay addresses ETV1 (Homo sapiens, UniProt P50549 1-477). The conditions noted are these: protein: recombinant; tags: N-terminal GST; dsDNA, one strand shown. The method, boiled down: as §1

Sequence of ETV1 (P50549 whole entry): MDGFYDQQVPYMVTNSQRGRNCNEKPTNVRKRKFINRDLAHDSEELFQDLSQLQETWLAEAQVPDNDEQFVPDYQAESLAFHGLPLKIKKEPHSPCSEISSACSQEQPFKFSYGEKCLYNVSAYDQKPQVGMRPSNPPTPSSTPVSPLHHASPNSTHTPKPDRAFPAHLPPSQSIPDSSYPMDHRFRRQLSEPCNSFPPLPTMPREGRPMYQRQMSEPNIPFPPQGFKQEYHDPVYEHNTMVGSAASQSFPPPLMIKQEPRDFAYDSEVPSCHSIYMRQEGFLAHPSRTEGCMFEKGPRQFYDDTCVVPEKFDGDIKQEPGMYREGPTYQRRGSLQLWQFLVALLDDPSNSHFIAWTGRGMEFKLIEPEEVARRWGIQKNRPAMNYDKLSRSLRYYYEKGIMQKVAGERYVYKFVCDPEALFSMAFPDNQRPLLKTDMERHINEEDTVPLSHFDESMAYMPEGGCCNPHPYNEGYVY
Sequence of SPIB (Q01892 whole entry): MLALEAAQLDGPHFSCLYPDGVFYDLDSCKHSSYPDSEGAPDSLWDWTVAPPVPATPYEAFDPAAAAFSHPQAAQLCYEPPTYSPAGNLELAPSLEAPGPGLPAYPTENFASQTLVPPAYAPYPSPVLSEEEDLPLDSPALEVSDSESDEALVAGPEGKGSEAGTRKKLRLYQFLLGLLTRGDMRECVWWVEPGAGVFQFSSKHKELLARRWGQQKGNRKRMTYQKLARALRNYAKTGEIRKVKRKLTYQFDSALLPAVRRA
Sequence of CRX (O43186 whole entry): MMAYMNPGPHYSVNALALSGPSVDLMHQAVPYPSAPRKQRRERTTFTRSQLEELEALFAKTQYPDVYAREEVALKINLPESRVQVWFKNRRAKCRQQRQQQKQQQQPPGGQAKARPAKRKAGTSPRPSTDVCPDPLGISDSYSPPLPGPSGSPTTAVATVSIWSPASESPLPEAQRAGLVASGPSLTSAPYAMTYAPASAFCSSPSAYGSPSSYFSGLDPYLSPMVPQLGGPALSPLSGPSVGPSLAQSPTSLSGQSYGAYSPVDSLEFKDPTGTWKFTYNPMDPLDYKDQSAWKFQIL
Sequence of ELF1 (P32519 whole entry): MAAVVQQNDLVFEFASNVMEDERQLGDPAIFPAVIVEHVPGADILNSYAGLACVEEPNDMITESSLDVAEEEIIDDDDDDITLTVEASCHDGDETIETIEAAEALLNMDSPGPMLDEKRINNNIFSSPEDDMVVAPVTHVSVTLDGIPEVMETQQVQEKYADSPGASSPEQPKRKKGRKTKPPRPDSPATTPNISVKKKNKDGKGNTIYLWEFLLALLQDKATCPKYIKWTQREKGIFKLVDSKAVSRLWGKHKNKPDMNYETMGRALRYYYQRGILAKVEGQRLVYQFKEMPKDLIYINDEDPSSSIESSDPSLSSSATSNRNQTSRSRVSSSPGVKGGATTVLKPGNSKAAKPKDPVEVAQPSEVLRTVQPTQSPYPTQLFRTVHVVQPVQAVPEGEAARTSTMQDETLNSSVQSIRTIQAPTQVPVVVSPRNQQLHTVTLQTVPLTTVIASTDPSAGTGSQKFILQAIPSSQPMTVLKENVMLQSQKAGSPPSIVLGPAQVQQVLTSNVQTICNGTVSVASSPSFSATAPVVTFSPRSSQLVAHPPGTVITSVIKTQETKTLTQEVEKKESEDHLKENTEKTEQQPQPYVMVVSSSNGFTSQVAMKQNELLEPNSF

On to GGGCTT, for which the binding signal was 1.31 fold enrichment (6-mer frequency, TF over GST control) with FLI1; 1.18 fold enrichment (6-mer frequency, TF over GST control) with ELK1; 1.15 fold enrichment (6-mer frequency, TF over GST control) in the assay with GABPA; 1.21 fold enrichment (6-mer frequency, TF over GST control) in the assay with ERG; 1.19 fold enrichment (6-mer frequency, TF over GST control) with ELF1; 1.24 fold enrichment (6-mer frequency, TF over GST control) in the assay with EHF. In addition, the binding signal in the assay with SPI1 was 1.1 fold enrichment (6-mer frequency, TF over GST control); with SPIB, 1.2 fold enrichment (6-mer frequency, TF over GST control); with ELK3 it was 1.41 fold enrichment (6-mer frequency, TF over GST control); with FEV it was 1.24 fold enrichment (6-mer frequency, TF over GST control); with ETV5 it was 1.18 fold enrichment (6-mer frequency, TF over GST control); with HSF1 it was 1.46 fold enrichment (6-mer frequency, TF over GST control). For the same sequence, the binding signal was 1.11 fold enrichment (6-mer frequency, TF over GST control) with SPIC; 1.08 fold enrichment (6-mer frequency, TF over GST control) with ELF4; 1.22 fold enrichment (6-mer frequency, TF over GST control) in the assay with ELK4; 1.17 fold enrichment (6-mer frequency, TF over GST control) with ELF3; 1.77 fold enrichment (6-mer frequency, TF over GST control) with CRX; 1.29 fold enrichment (6-mer frequency, TF over GST control) with ETV1.
